# The whole screen tested about 69,000 compounds, of which about 8,600 (12%) showed an effect of 50% or more. Shown is part of a subset that was picked to be rich in strong results.
# Test system: Plasmodium berghei
# Assay: Screen against P. berghei liver stage (PbLuc), transformed with Luciferase, at 10uM
# Format: functional, HepG2
# Conditions: tested at 10 uM
row,SMILES,INHIBITION [%]
1,COCCc1nc(-c2cnn3c(C)cc(C)nc23)no1,34.6
2,O=C1NCCN2CCN(Cc3ccc(Cl)c(Cl)c3)CC12 (stereo not given),52.2
3,Cc1cnn(CC2CN(Cc3nc4ccccc4s3)CCO2)c1 (stereo not given),74.4
4,CCc1nc2n(n1)CC(NCC(=O)Nc1oc(C)c(C)c1C#N)CC2 (stereo not given),-13.5
5,Cc1c(C2N3CC4(C(C)C)CN2CC(C(C)C)(C3)C4=O)[nH]c(=O)[nH]c1=O (stereo not given),54.3
6,c1ccc(-c2nnc(CN3C[C@H]4CC[C@@H](C3)N(CC3CCC3)C4)o2)cc1,46.6
7,CN(C)C1COC2(CCN(Cc3ccncc3)CC2)C1 (stereo not given),29.9
8,O=C(c1ccc(Cl)s1)N1CCC2(COc3ncccc3S(=O)(=O)N2)C1 (stereo not given),2.69
9,COCCC(=O)N1CCC2(CCN(Cc3cccc(F)c3)C2)C1 (stereo not given),57.9
10,Cc1nccn1C1CCCN(C(=O)c2cc(O)nc3ccccc23)C1 (stereo not given),52.7
11,CN(C)C(=O)CCCn1ccc(NC(=O)NCc2cccc(F)c2)n1,13.8
12,CCN1C(=O)C(c2ccccc2)CC12CCN(CCO)CC2 (stereo not given),19.8
13,Cc1ocnc1C(=O)N1CCN(CCOc2ccccc2)CC1,37.6
14,COc1ccc2c(c1)OCC(CNC(=O)CCc1c(C)n[nH]c1C)C2 (stereo not given),35
15,Clc1ccc(C2(CNC3=NCCN3)CCCC2)cc1,68.2
16,Cc1cc(C(=O)NCc2cccs2)nc(N2CCCC2)n1,-2.28
17,CC(C)N1CC[C@@H]2OC[C@H](C(=O)Nc3cccnc3)C[C@@H]2C1,-25.1
18,Cc1c(C(=O)NCCC2CN(C)CCO2)n(C)c2c(C)cccc12 (stereo not given),33.4
19,CN(CCCNC(=O)N1CCCC1c1ccsc1)c1ccccn1 (stereo not given),52
20,CC(=O)c1cccc(NC(=O)N(CC(F)F)C2CC2)c1,61.1
21,Cc1noc(C)c1CN1CCC2(CC1)CC(Oc1cccnc1)C2,30.5
22,Cc1ccccc1N1CCN(C(=O)CC(C)C)CC1,56.5
23,CN(C)S(=O)(=O)CCCN1CCCC1c1noc(C2CC2)n1 (stereo not given),-15.5

row,SMILES,INHIBITION [%]
1,CN1CCCC(c2ccc(N3CCOCC3)cn2)C1 (stereo not given),-2.48
2,O=C(NCc1nnc2n1CCC2)c1cccc(Br)c1,-57.5
3,Cn1ccc(-c2cc(C(=O)N3CCC(C(N)=O)CC3)c3ccccn23)n1,-23.1
4,CN1CC2(CCN(C(=O)Cc3ccccn3)CC2)OCC1=O,-28.2
5,COc1ccc(OCCNC(=O)N2CCS(=O)(=O)CC2)cc1,-16.35
6,CC(=O)N1CC(=O)N(c2ccccc2)CC12CCN(Cc1nccs1)C2 (stereo not given),-0.912
7,Cn1ccc2cc(C(=O)N3CC[C@@]4(O)CCCC[C@H]4C3)ccc21,-4.87
8,COCC1c2c(cnn2CC2CC2)CCN1Cc1ccc(C)o1 (stereo not given),-52.7
9,Cc1cc2c(=O)n3c(nc2s1)CCN(Cc1ccncc1)CC3,58.6
10,c1ccc2sc(CN3CCCC3c3noc(C4CC4)n3)nc2c1 (stereo not given),78
11,CN(CC1CCOC1)S(=O)(=O)c1cccc(C(=O)N2CCOCC2)c1 (stereo not given),1.19
12,Cc1nn(C)cc1-c1ccnc(N(C)Cc2noc(C(C)C)n2)n1,-147
13,COCC(=O)N(C)Cc1nc(N(C)C)ncc1-c1ccncc1,-3.53
14,CCS(=O)(=O)c1nnc([C@@H](N)Cc2ccccc2)o1,11.6
15,CNS(=O)(=O)c1ccc(CNC(=O)C2CN(C)CCO2)cc1 (stereo not given),50
16,COC(=O)c1ccc(C(=O)N2CCC(c3nnc(C)s3)CC2)cc1,20.4
17,CNC(=O)c1cn[nH]c1C1(C)CCCN(Cc2ccccn2)C1 (stereo not given),17.1
18,O=C(CSc1nnc(N2CCOCC2)s1)NCc1cccs1,-21.5
19,CNc1nc(CNC(=O)Nc2ccccc2OC(C)C)cs1,32.3
20,O=C(NCC1CC1)C1CN(C(=O)Nc2ccccc2)CC12CCOCC2 (stereo not given),19.4
21,Cc1nc(C2CCN(Cc3ncc[nH]3)CC2)no1,20.8
22,Cn1cc(NC(=O)c2cccc(C(F)(F)F)c2)c(=O)n(C)c1=O,15
23,Cc1ccccc1-c1noc(-c2ccc(NCC3COCCO3)nc2)n1 (stereo not given),32.3

row,SMILES,INHIBITION [%]
1,Cc1cc(CN2CCOC(CNc3cccnn3)C2)on1 (stereo not given),2.3
2,Cc1nc(COC[C@@]23CCC[C@@H]2CN(Cc2nccs2)C3)cs1,42.6
3,Cc1ccc(C2(O)CCN(C(=O)CCn3c(C)cccc3=O)CC2)nc1,28.7
4,Cc1cc(C(=O)N2CCC3(CC2)COCCN(c2cccnc2)C3)[nH]n1,24.6
5,CCCc1nc(N2CCCN(c3ncccn3)CC2)c2cnn(C)c2n1,30.9
6,CC(C)c1nc2n(n1)CC(NCc1ccncc1)CC2 (stereo not given),0.79
7,CC(C)(C)CC1CCCN1Cc1nc(-c2ccco2)no1 (stereo not given),76.2
8,O=C(NCc1cnc2n1CCN(CC1CC1)C2)C1CC1,-30
9,O=c1ccc(-n2ccnc2)nn1CCNS(=O)(=O)c1ccccc1Cl,35.1
10,O=C(NCC1CC1)c1cc2c(s1)CCN2C(=O)c1ccc(F)cc1,4.57
11,c1cnc(N2CCC3(CC2)CC(NCC2CC2)c2ccccc23)nc1 (stereo not given),88.1
12,O=C(c1cscn1)N1CCC(Cc2cnc3[nH]ccc3c2)C1 (stereo not given),-14.1
13,CNc1cc(C)nc(NCc2cc(C)cc3c(C)c(C)[nH]c23)n1,76.7
14,CNc1ncccc1CN1CCN(C)CC(C(=O)N(C)C)C1 (stereo not given),0.696
15,O=C(NCCc1nnc2n1CCC2)NCC1(c2cccc(F)c2)CC1,-36.3
16,Cc1ccc(Nc2nccc(C3CCN(C(=O)CO)C3)n2)nc1 (stereo not given),40.6
17,O=C(c1ccnc(N2CCOC(C(F)(F)F)C2)c1)N1CCCC1 (stereo not given),7.77
18,Cc1cn(-c2ccccc2)nc1NS(=O)(=O)c1cc(C(=O)O)sc1C,8.38
19,Cc1nc(NC2CCN(C(=O)C3CC3)CC2)c2cnn(C)c2n1,-25.2
20,O=C(C[C@@H]1COC[C@H]2CN(C(=O)c3ccccn3)C[C@@H]12)N1CCCC1,6.72
21,CS(=O)(=O)NCc1cnc2n1CCN(Cc1ccco1)CC2,38.5
22,Cc1ccc(-c2ccc(C3CNCCO3)nc2)cc1 (stereo not given),91.6
23,c1ccc(Cc2nnc(CN3CCOC(Cn4cccn4)C3)o2)cc1 (stereo not given),19.4

row,SMILES,INHIBITION [%]
1,Cc1cccc(CN2CCC3(CC2)NC(=O)C[C@H]3c2cnn(C)c2)n1,1.61
2,CCn1cnnc1CNC(=O)NC(c1ccc(OC)cc1)C1CC1 (stereo not given),32.5
3,FC(F)(F)c1ccc(-c2cnc(C3CCCN3)cn2)cc1 (stereo not given),34.675
4,CCC(C)NC(=O)c1cncc(Br)c1 (stereo not given),-76.5
5,CN1CCN(C(=O)c2nc3c(s2)CCCN3C(=O)C2CC2)CC1,37.9
6,O=C(Cc1ccccc1Cl)N1CCN(CC(O)COCCO)CC1 (stereo not given),57.85
7,CCC(=O)NCc1cc(Br)c(OC)c(OC)c1,-4.74
8,O=C1NC2(CCN(Cc3ccsc3)CC2)CC1c1ccncc1 (stereo not given),12.6
9,Cn1cc(CN2CCOC(Cc3cccc(F)c3)C2)cn1 (stereo not given),36.8
10,NC(=O)N1CCC2(CC1)CN(Cc1cccnc1)C(=O)CO2,2.4
11,CCC(C(=O)NCc1csc(N2CCOCC2)n1)n1cccn1 (stereo not given),57.5
12,CC(C)c1nn(C)c(N(C)C)c1CNCc1cccnc1,-3.48
13,CC(NC1CCSCC1)c1ccccc1-n1cccn1 (stereo not given),-4.12
14,Cc1ccccc1C(=O)NC[C@@H]1CCN(C(=O)c2cscn2)C[C@H]1O,63.8
15,CC(C)NC(=O)N1C[C@@H]2C[C@H](C(=O)NCc3ccccc3)[C@H](C1)O2,18.2
16,CCOc1cccc(C(=O)N2CCC(c3n[nH]c(C4CC4)n3)CC2)c1,11.2
17,Cc1cc(C)nc(N2CC=C[C@H]2C(=O)NCc2ccc3c(c2)OCO3)n1,25.8
18,Cc1nc(CCN(C)C(=O)CCNC(=O)c2ccccc2F)no1,43.9
19,CC(C)NC(=O)[C@@H]1CN(Cc2ccc3c(c2)OCO3)C[C@H]2OCC[C@H]21,26.5
20,O=C(CCn1cnnc1)N1CCCC(c2ncc[nH]2)C1 (stereo not given),-12.2
21,Cc1ncc(CN2CC[C@@](C)(O)[C@H](Oc3cccc(F)c3)C2)cn1,56
22,COc1ccc(CNC(C)c2ccc(Cl)cc2)c(OC)c1OC (stereo not given),56
23,O=C([C@@H]1CCCO1)N1CCOCC2(CCN(Cc3cccnc3)C2)C1 (stereo not given in full),40.3

row,SMILES,INHIBITION [%]
1,CC(C)(C)c1nnc(CNc2cc(F)ccc2OCC2CCCO2)o1 (stereo not given),35.5
2,CCN1CCN(CC(=O)N2CCOC(Cc3ccc(OC)cc3)C2)CC1 (stereo not given),-42.1
3,O=C(CCCc1cn[nH]c1)N1C[C@@H](CN2CCCCCC2)[C@@H](CO)C1,52.2
4,Cc1cc(N(C)C)nc(N2CCn3c(C)nnc3C2)n1,51.1
5,Cc1ccc(-c2ncc(C(=O)N3CCCC(CCN)C3)c(O)n2)cc1 (stereo not given),53.8
6,COc1ccc(CC2(CO)CCN(c3cc(C#N)ccn3)CC2)cc1,1.74
7,COc1ccc(C[C@H]2CN(c3cc(OC)ncn3)CC[C@@H]2OC)cc1,55.5
8,CN(Cc1ccc2nsnc2c1)C(=O)Cn1ncc(N(C)C)cc1=O,5.46
9,Cc1nn(CCC#N)c(C)c1CCC(=O)N(C)Cc1ccsc1,19.8
10,Cc1ccc(S(=O)(=O)N2CC[C@@H]3C[C@H](NC(=O)c4ccncc4)[C@@H]32)cc1,20.4
11,CC(c1nnc(-c2cccs2)o1)N1CCc2cncnc2C1 (stereo not given),-18.5
12,CN1C[C@@H]2CN(C(=O)NCc3ccccc3)CCC[C@]2(C(=O)O)C1,5.63
13,Cc1nc(C(C)(C)C)sc1C(=O)NCCNc1ncccc1C#N,-26.6
14,CCC(CC)C(=O)N1CCC(c2nn(CCN)c3nccnc23)C1 (stereo not given),41.2
15,COc1cccc(CNC2CCSC2)c1OC (stereo not given),-7.85
16,CCc1c(C)nc2n(c1=O)CC(C(=O)Nc1sccc1C(=O)OC)CS2 (stereo not given),-7.25
17,CC1CCN(CCNC(=O)Nc2ccc(F)cc2Cl)CC1,56.4
18,CC(C)[C@H]1CN(Cc2nccn2C)C[C@@H]1NC(=O)COCC(N)=O,44.9
19,Clc1cccc(CNC2CCN(CCc3ccncc3)CC2)c1,52.9
20,O=S(=O)(NC1CCC12CCN(CC1CC1)CC2)c1ccccc1 (stereo not given),26
21,Cc1c(CN2CCCC(n3c(=O)oc4ccccc43)C2)cnn1C (stereo not given),35.75
22,CCc1ncc(C(=O)N2CCCN(C3CCCCC3)CC2)cn1,37.7
23,CS(=O)(=O)NCc1cc(-c2cc(F)cc(F)c2)nc(N2CCOCC2)n1,-4.82
